Efflux pump inh: antifungal efflux pump inhibition, Nile Red retention | S. cerevisiae Candida pump triplex | inhibition, % at 10 µM | AID 485275 | 330,000 tested, 0.44% active;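 active = plate passing quality check with inhibition over a set limit, or well fluorescence over plate mean plus 4 SD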;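 note: Nile Red retained in pooled yeast measured as flow cytometry median fluorescence; higher means more Nile Red kept so more efflux inhibition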
ALR inh: inhibitors of human sulfhydryl oxidase ALR; P55789; purified ALR, DTT oxidation, H2O2 HRP-luminol luminescence; inhibition, % (test concentration not listed); 290,000 tested, 3.8% active; AID 485317;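 active = mean replicate inhibition above about 79%, with every replicate also reaching it, limit read from the data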
VLA-4 inh: inhibition in a human VLA-4 binding assay; AID 2557; inhibition, % (about 7 µM as worked out from the volumes in the protocol); 330,000 tested, 0.2% active; P13612; VLA-4 expressing cells, ligand binding flow cytometry; in the data active = inhibition above about 50%
Target sequence (P13612 whole entry, looked up): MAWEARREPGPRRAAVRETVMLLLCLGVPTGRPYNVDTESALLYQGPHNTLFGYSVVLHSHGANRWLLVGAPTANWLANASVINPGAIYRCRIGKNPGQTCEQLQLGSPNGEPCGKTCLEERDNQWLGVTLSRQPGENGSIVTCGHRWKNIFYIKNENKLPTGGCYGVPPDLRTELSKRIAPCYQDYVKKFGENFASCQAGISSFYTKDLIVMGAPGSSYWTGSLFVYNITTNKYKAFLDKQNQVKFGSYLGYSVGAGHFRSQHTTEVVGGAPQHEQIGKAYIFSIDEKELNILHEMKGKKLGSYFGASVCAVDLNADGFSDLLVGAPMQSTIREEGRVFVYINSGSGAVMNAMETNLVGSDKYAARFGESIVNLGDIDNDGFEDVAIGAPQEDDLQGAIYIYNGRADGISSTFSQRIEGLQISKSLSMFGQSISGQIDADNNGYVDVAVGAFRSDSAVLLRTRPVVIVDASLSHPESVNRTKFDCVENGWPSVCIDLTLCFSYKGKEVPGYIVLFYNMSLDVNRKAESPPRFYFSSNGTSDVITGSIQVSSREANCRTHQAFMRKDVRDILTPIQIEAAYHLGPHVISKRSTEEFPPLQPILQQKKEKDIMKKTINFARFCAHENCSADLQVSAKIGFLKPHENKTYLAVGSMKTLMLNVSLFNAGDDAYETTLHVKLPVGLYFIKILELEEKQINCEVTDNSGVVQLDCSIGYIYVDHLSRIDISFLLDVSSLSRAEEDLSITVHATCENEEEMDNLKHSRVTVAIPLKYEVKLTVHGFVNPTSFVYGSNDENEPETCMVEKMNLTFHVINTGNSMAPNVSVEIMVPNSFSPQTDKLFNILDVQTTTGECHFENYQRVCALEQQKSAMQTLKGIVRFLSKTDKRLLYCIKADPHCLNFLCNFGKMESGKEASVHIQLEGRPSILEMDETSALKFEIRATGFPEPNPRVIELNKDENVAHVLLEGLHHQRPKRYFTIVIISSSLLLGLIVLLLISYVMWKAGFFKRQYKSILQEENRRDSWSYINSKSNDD
AHR act: human AHR activation; P35869; AHR-responsive luciferase reporter cells, luminescence; activation, % at 5 µM; 320,000 tested, 2.5% active; AID 2796; in the data active = activation above about 47%
Mot1-301 SUMO: SUMOylation pathway inhibition by Mot1-301 growth rescue. S. cerevisiae Mot1-301 growth rescue, ATP luminescence, 38.5C; percent above DMSO median, 100 means doubled. 320,000 tested, 1% active. growth rescue, % at 18.8 µM;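 active = every valid replicate shows activation above 250% relative to neutral control wells; inactive = the rest, any valid replicate at or below 250%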
A1 inh: inhibitors of the anti-apoptotic protein A1, read as caspase activation; 330,000 tested, 0.066% active; caspase activation, % (concentration not given with the values); AID 2462; MEF A1-2A-BIM cells, Caspase-Glo 3/7 luminescence, 3 h; percent of clofoctol response, vehicle zero;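 active = over half of replicate activation scores above 10%, or exactly half above 10 with the replicate mean above 10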
Mot1 SUMO dose: yeast SUMO pathway inhibition in dose response. shares compounds with Mot1-301 SUMO. S. cerevisiae Mot1-301 galactose growth, ATP luminescence, 24 h; -100 = growth of slx-deleted rescue strain. growth activity, percent, % at 42 µM. 2,300 tested, under 10 active. AID 493004;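 active = Signal drops as the depositor expects, and the fitted half-maximal dose is no more than ten times the top valid tested dose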;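 note: more negative values mean stronger growth rescue toward the control strain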
Hits are given with their value. An excerpt weighted towards active compounds, which were near 7.2% of everything screened.

Results for COc1ccc(/C=C/C(=O)NC(=S)Nc2ccccn2)cc1 ?
Efflux pump inh: inactive; ALR inh: inactive; VLA-4 inh: inactive; AHR act: inactive; Mot1-301 SUMO: 900; A1 inh: inactive; Mot1 SUMO dose: inactive

What do the screens show for `Cn1c2ccccc2c(=O)c2c(=O)n(Cc3ccccc3)c(-c3ccc(F)cc3)nc21`?
Efflux pump inh: inactive; VLA-4 inh: inactive; AHR act: inactive; Mot1-301 SUMO: inactive; A1 inh: inactive

What do the screens show for `CC(=O)c1ccn(S(=O)(=O)c2ccccc2)c1`?
Efflux pump inh: inactive; ALR inh: inactive; VLA-4 inh: inactive; AHR act: inactive; Mot1-301 SUMO: inactive; A1 inh: inactive

Results for C=CCN1C(=O)/C(=C\c2ccc(C)cc2)N=C1SCC(=O)NCCC ?
Efflux pump inh: inactive; ALR inh: 98; VLA-4 inh: inactive; AHR act: inactive; Mot1-301 SUMO: active; A1 inh: inactive; Mot1 SUMO dose: inactive

How did OCc1ccccc1CN1CCCCCC1 do in these assays?
Efflux pump inh: inactive; ALR inh: inactive; VLA-4 inh: inactive; AHR act: inactive; Mot1-301 SUMO: inactive; A1 inh: inactive

Results for COC(=O)c1cccc(NC(=O)CN(c2ccc3c(c2)OCO3)S(C)(=O)=O)c1C ?
Efflux pump inh: inactive; ALR inh: inactive; VLA-4 inh: inactive; AHR act: inactive; Mot1-301 SUMO: active; A1 inh: inactive; Mot1 SUMO dose: inactive

What do the screens show for `CCOC(=O)c1sc(NC(=O)C(CC)OC(=O)c2ccco2)nc1C` (centres undefined)?
Efflux pump inh: inactive; ALR inh: inactive; VLA-4 inh: inactive; AHR act: inactive; Mot1-301 SUMO: 889; A1 inh: inactive; Mot1 SUMO dose: inactive

What do the screens show for `CC(C)(C)NC(=O)CN(C(=O)CCC(=O)Nc1nccs1)c1ccc2c(c1)OCCO2`?
Efflux pump inh: inactive; VLA-4 inh: inactive; AHR act: inactive; Mot1-301 SUMO: 543; A1 inh: inactive; Mot1 SUMO dose: inactive

How did Cc1sc2nc(CN3CCCC3)nc(NCc3ccncc3)c2c1C do in these assays?
Efflux pump inh: inactive; VLA-4 inh: inactive; AHR act: inactive; Mot1-301 SUMO: 802.0; A1 inh: inactive; Mot1 SUMO dose: inactive

Results for Cc1cc(C)c(NC(=O)CNC(=O)c2cc([N+](=O)[O-])ccc2N2CCOCC2)c(C)c1 ?
Efflux pump inh: inactive; ALR inh: inactive; VLA-4 inh: inactive; AHR act: inactive; Mot1-301 SUMO: 507; A1 inh: inactive; Mot1 SUMO dose: inactive

What do the screens show for `O=S(=O)(c1ccc(C2CCCCC2)cc1)N1CCCC1`?
Efflux pump inh: inactive; ALR inh: inactive; VLA-4 inh: inactive; AHR act: inactive; Mot1-301 SUMO: 621.2; A1 inh: inactive; Mot1 SUMO dose: inactive

What do the screens show for `O=C1CCC(C(=O)NCc2ccccc2)N1` (centres undefined)?
Efflux pump inh: inactive; VLA-4 inh: inactive; AHR act: inactive; Mot1-301 SUMO: inactive; A1 inh: inactive

How did CCOC(=O)N1CCN(C(=O)c2ccccc2-c2ccccc2)CC1 do in these assays?
Efflux pump inh: inactive; ALR inh: inactive; VLA-4 inh: inactive; AHR act: inactive; Mot1-301 SUMO: 436; A1 inh: inactive; Mot1 SUMO dose: inactive

Results for Cc1cc(F)ccc1S(=O)(=O)Nc1ccccc1C(=O)NCc1ccccn1 ?
Efflux pump inh: inactive; ALR inh: inactive; VLA-4 inh: inactive; AHR act: inactive; Mot1-301 SUMO: inactive; A1 inh: inactive

Results for COC(=O)c1ccc2[nH]c(C(C)(C)O)c(C)c2c1 ?
Efflux pump inh: inactive; ALR inh: inactive; VLA-4 inh: inactive; AHR act: inactive; Mot1-301 SUMO: 684; A1 inh: inactive; Mot1 SUMO dose: inactive

How did CCN(C(=O)COC(=O)c1cc([N+](=O)[O-])ccc1N1CCOCC1)C1CCCCC1 do in these assays?
Efflux pump inh: inactive; VLA-4 inh: inactive; AHR act: inactive; Mot1-301 SUMO: 538; A1 inh: inactive; Mot1 SUMO dose: inactive

What do the screens show for `CC(C)c1cccc(C(C)C)c1NC(=O)COc1nncc2ccccc12`?
Efflux pump inh: inactive; ALR inh: inactive; VLA-4 inh: inactive; AHR act: inactive; Mot1-301 SUMO: inactive; A1 inh: inactive

Results for O=C(CN(Cc1ccccc1Cl)C(=O)c1csnn1)NCCc1ccccc1 ?
Efflux pump inh: inactive; VLA-4 inh: inactive; AHR act: inactive; Mot1-301 SUMO: inactive; A1 inh: inconclusive

High-throughput results: PubChem, several laboratories
